According to PubChem BioAssay:
Activity calls are given as the source filed them. Unless noted, the rule behind the calls is not given here.

Key:
[1] = tested on: Wnt5a (protein binding on small-molecule microarray); experiment: Wnt5a binders on small-molecule microarray, primary screen, biophysical, 635/667 nm fluorescence (AID 1142); details: 635 nm fluorescence, higher = more signal;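 note: fluorescence read at 667 nm with signal to noise per printed feature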
[2] = cell viability in Huh7 cells, primary screen, cytotoxicity control for HCV replication inhibitor project, CellTiter-Glo luminescence, basal, 48 h (AID 1143); details: Huh7 HCV replicon, higher = more signal, called active from +8 up or from −8 down;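 note: Huh7 hepatoma cells carrying a hepatitis C replication reporter with no stimulus; test concentration not given here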
[3] = P. aeruginosa biofilm formation inhibitors, primary screen, PAO1 strain, BacTiter-Glo luminescence, LB-PBS (AID 1144); details: 12 h, higher = more signal
[4] = CREB reporter modulators without forskolin, primary screen, cell-based, PC12, CRE-LacZ reporter, unstimulated (AID 1145); details: no forskolin, luminescence, 4.5 h, higher = more signal, called active from +8 up or from −8 down
[5] = CREB reporter modulators under forskolin, primary screen, cell-based, PC12, CRE-LacZ reporter, forskolin-stimulated (AID 1146); details: luminescence, 4.5 h, higher = more signal, called active from +8 up or from −8 down;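 note: PC12 cells with 6xCRE LacZ reporter stimulated by forskolin 10 µM; beta-galactosidase reporter signal reflecting CREB driven transcription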
[6] = target: Streptavidin (Streptomyces avidinii) (UniProt P22629); experiment: streptavidin binders on small-molecule microarray, primary screen, artefact control for SMM compound annotation, biophysical, 635/667 nm fluorescence (AID 1147); details: streptavidin binding, higher = more signal;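 note: signal reflects streptavidin binding to arrayed compounds as a control protein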
[7] = small-molecule binders of probe aInhba, primary screen, biochemical, small-molecule microarray, 635/667 nm fluorescence (AID 1148); details: higher = more signal;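 note: score merges 667nm spot fluorescence with signal-to-noise for antibody binding to printed compounds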
Torsin-1A (Homo sapiens) [8] = target: Torsin-1A (Homo sapiens) (UniProt O14656); experiment: torsin A binders from cell lysate, primary screen, small-molecule microarray, wild-type, 635/667 nm (AID 1149); details: COS7 hTOR1A-WT lysate, 635 nm fluorescence, higher = more signal
Torsin-1A (Homo sapiens) [9] = target: Torsin-1A (Homo sapiens) (UniProt O14656); experiment: small-molecule binders of mutant TOR1A in lysate, primary screen, cell lysate, small-molecule microarray, COS7 lysate, 635/667 nm fluorescence (AID 1150); details: COS7 hTOR1A mutant lysate, 635 nm fluorescence, higher = more signal;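 note: score pools 667 nm emission and signal to noise measuring lysate protein binding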
[10] = tested on: Sonic hedgehog protein (Shh); experiment: small-molecule binders of Shh protein, primary screen, biochemical, small-molecule microarray, 635/667 nm fluorescence (AID 1151); details: small-molecule microarray binding, 635 nm fluorescence; higher = more signal;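 note: Shh protein binding to compounds spotted on small-molecule microarray slides; score combines spot fluorescence intensity with signal-to-noise across triplicate slides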
[11] = E. coli DRC41 culture turbidity changes, primary screen, E. coli filamentation inducer project, strain DRC41, OD650, 48 h (AID 1152);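 note: E. coli MC1000 strain DRC41 lacking acrAB efflux pump and sulA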; details: E. coli DRC41 (acrAB sulA), higher = more signal, called active from +8 up or from −8 down
[12] = small-molecule binders of probe aLefty1, primary screen, biochemical, small-molecule microarray, 635/667 nm fluorescence (AID 1153); details: higher = more signal;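 note: score merges spot fluorescence with signal-to-noise ratio from the scanned slide images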
[13] = PSAC antagonists in infected red cells, primary screen, cell-based, P. falciparum Indochina, OD700, 1 h (AID 1154); details: P. falciparum Indochina infected RBC osmotic lysis, higher = more signal, called active from +8 up or from −8 down
[14] = PSAC antagonists in infected red cells, primary screen, cell-based, P. falciparum Indochina, OD700, 2 h (AID 1155);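 note: lysis reports solute entry through the parasite surface anion channel PSAC; channel blockers reduce lysis of infected cells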; details: P. falciparum Indochina infected erythrocytes, osmotic lysis OD700; higher = more signal, called active from +8 up or from −8 down
[15] = osmotic lysis modulators in infected erythrocytes, primary screen, PSAC antagonist project, cell-based, P. falciparum Indochina, OD700, 3 h (AID 1156); details: higher = more signal, called active from +8 up or from −8 down
[16] = PSAC antagonists in infected red cells, primary screen, cell-based, P. falciparum Indochina, OD700, 18 h (AID 1157); details: P. falciparum Indochina infected erythrocytes, osmotic lysis OD700, 18 h; higher = more signal, called active from +8 up or from −8 down
[17] = modulators of S6 phosphorylation in cells, primary screen, cell-based, A549, cytoblot, luminescence, serum-stimulated (AID 1158); details: A549 phospho-S6 cytoblot, 5 h, higher = more signal;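 note: serum-stimulated A549 lung adenocarcinoma cells; signal is phosphorylated S6 detected by cytoblot immunostaining with HRP secondary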
[18] = target: NADPH oxidase 2 (Homo sapiens) (UniProt P04839); experiment: NOX2-dependent H2O2 signal modulators, primary screen, NOX inhibitor project, cell-based, HEK293-NOX2, PMA-stimulated, Amplex Red fluorescence (AID 1159); details: 45 min, higher = more signal, called active from +8 up or from −8 down; note: test concentration not given here
[19] = target: NADPH oxidase 4 (Homo sapiens) (UniProt Q9NPH5); experiment: NOX4-dependent H2O2 signal modulators, primary screen, NOX inhibitor project, cell-based, HEK293-NOX4, tetracycline-induced, Amplex Red fluorescence (AID 1160); details: 45 min, higher = more signal, called active from +8 up or from −8 down
[20] = target: NADPH oxidase 5 (Homo sapiens) (UniProt Q96PH1); experiment: NOX5-dependent H2O2 signal modulators, primary screen, NOX inhibitor project, cell-based, HEK293-NOX5, Amplex Red fluorescence (AID 1161); details: HEK293-NOX5, ionomycin, 45 min, higher = more signal
NADPH oxidase 5 (Homo sapiens), sequence (Q96PH1 whole entry, looked up): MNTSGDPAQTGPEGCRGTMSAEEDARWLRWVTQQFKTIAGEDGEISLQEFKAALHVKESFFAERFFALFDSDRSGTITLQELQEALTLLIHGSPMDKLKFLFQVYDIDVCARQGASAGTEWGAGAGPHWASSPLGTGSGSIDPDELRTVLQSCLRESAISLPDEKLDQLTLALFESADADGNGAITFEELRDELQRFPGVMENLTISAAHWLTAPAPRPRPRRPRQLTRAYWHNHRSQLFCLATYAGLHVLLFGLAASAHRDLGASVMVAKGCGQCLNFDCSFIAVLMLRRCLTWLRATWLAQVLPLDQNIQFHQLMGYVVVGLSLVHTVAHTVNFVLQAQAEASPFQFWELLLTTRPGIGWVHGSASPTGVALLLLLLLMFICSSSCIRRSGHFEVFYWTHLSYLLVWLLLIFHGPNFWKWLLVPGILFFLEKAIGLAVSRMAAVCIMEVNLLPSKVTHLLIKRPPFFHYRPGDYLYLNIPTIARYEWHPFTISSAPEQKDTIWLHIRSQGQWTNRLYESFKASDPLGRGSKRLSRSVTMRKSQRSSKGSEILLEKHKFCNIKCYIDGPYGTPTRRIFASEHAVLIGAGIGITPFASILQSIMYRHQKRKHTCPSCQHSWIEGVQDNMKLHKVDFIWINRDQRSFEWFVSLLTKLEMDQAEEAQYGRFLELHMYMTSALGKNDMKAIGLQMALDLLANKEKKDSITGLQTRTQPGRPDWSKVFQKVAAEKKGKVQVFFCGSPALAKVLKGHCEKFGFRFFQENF

NADPH oxidase 2 (Homo sapiens), sequence (P04839 whole entry, looked up): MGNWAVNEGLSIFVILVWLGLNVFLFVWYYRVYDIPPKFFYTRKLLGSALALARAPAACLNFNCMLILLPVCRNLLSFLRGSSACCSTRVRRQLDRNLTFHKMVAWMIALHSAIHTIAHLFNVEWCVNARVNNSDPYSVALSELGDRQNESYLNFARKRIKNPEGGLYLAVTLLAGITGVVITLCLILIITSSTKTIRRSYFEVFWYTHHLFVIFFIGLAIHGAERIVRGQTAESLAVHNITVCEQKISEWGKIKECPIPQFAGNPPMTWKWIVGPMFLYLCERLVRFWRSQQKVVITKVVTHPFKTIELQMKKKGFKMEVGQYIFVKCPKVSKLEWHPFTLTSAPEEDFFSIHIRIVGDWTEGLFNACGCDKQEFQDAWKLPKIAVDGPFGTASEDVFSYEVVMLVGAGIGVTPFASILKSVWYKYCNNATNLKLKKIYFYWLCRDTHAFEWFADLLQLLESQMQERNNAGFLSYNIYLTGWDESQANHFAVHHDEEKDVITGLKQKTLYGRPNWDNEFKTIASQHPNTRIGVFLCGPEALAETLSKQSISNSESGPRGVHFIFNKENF
NADPH oxidase 4 (Homo sapiens), sequence (Q9NPH5 whole entry, looked up): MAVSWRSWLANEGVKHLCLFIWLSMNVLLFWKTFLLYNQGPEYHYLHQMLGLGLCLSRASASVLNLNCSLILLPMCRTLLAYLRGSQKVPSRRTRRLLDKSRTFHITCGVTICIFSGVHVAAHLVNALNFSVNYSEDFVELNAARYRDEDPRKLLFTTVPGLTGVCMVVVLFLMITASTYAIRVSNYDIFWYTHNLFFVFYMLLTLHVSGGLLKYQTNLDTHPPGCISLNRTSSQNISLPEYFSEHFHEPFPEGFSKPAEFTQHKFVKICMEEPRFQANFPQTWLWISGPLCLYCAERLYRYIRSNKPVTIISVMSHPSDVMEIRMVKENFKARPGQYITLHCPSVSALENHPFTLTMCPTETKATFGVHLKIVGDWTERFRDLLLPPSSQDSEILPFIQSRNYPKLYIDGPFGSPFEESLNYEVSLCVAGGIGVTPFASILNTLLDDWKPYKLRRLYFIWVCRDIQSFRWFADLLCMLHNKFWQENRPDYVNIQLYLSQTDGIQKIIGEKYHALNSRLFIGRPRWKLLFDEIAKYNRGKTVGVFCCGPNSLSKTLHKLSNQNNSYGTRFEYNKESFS
Torsin-1A (Homo sapiens), sequence (O14656 whole entry, looked up): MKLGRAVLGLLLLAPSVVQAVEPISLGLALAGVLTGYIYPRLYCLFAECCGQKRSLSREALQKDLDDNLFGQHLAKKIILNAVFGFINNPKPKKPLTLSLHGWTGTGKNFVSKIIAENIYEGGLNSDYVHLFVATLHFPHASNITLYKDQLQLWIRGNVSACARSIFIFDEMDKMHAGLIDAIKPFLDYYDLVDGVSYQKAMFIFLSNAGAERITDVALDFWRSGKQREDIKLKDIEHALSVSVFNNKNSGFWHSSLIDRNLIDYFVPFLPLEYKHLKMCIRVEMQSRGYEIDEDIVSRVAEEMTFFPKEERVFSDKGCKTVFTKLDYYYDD
Streptavidin (Streptomyces avidinii), sequence (P22629 whole entry, looked up): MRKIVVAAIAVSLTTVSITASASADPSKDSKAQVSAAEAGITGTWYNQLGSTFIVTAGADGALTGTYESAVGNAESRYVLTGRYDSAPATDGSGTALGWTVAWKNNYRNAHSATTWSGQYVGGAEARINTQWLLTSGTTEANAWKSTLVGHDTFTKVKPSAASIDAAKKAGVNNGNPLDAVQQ

SMILES | composite z-score [1] | z-score [2] | z-score [3] | z-score [4] | z-score [5] | composite z-score [6] | composite z-score [7] | composite z-score (Torsin-1A (Homo sapiens) [8]) | composite z-score (Torsin-1A (Homo sapiens) [9]) | composite z-score [10] | z-score [11] | composite z-score [12] | z-score [13] | z-score [14] | z-score [15] | z-score [16] | z-score [17] | z-score [18] | z-score [19] | z-score [20]
COc1ccc([Si](C)(C)[C@@H]2[C@@H](CCO)O[C@]3(C(=O)N(Cc4cccc(N5CCCCC5=O)c4)c4ccccc43)[C@H]2C)cc1 | -0.0438 | -7.9 (inactive) | 0.671 (inactive) | 15.5 (active) | 0.456 (inactive) | -0.276 | -0.024 | 0.38 | 0.965 | 1.27 | -0.402 (inactive) | 0.236 | 5.77 (inactive) | 2.69 (inactive) | 0.703 (inactive) | 2 (inactive) | -0.549 | -2.79 (inactive) | -0.322 (inactive) | 1.54
C=C[C@H](C)[C@H](OC(=O)Nc1ccc(OC)cc1)c1ccc(O)c2ccccc12 | 0.107 | -3.55 (inactive) | -0.156 (inactive) | 0.236 (inactive) | 0.544 (inactive) | -0.199 | -0.128 | 0.822 | 0.16 | 0.9 | -0.222 (inactive) | 0.0313 | 1.71 (inactive) | 0.435 (inactive) | -0.554 (inactive) | -0.187 (inactive) | 0.486 | -5.39 (inactive) | -1.77 (inactive) | -0.256
C=C(/C(=C/C[C@@H](OC(=O)c1ccncc1)c1ccc(CO)o1)c1cc(C(=O)OC)ccc1OC)C(C)C | 0.569 | -0.82 (inactive) | -0.0553 (inactive) | 8.87 (active) | 3.69 (inactive) | 0.229 | 0.0633 | 1.24 | 0.946 | 1.2 | 0.694 (inactive) | 0.107 | 6.4 (inactive) | 1.47 (inactive) | 2.63 (inactive) | 0.529 (inactive) | 0.57 | -0.0543 (inactive) | -0.699 (inactive) | -0.86
CCCCCCC#C[Si](O[C@H](c1ccccc1)c1cn([C@H](C)c2ccccc2)nn1)(C(C)C)C(C)C | -0.0509 | -0.658 (inactive) | 0.121 (inactive) | -0.127 (inactive) | 0.15 (inactive) | 0.247 | -0.361 | 0.381 | 1.26 | 0.573 | 2.21 (inactive) | -0.234 | 1.18 (inactive) | -0.0458 (inactive) | -0.0391 (inactive) | -0.0352 (inactive) | 0.138 | 0.054 (inactive) | -0.749 (inactive) | 0.268
[N-]=[N+]=NCc1ccccc1C[C@]1(C(=O)NCC(O)CO)COC(c2ccc(OCCCO)cc2)=N1 (stereo not given in full) | 0.956 | -1.57 (inactive) | 0.305 (inactive) | 1.12 (inactive) | -1.08 (inactive) | 1.43 | 0.435 | 0.842 | 2.3 | -1.03 | 0.896 (inactive) | 0.746 | 24.8 (active) | 10.2 (active) | 3.96 (inactive) | 0.91 (inactive) | -0.0894 | -2.99 (inactive) | -0.28 (inactive) | -2.11
Cc1cccc(/C=C/C=O)c1 | -0.0267 | 0.585 (inactive) | 0.16 (inactive) | 0.0924 (inactive) | -0.0647 (inactive) | 1.04 | -0.0963 | -0.782 | -0.295 | 0.0638 | 0.595 (inactive) | -0.0479 | 0.118 (inactive) | -0.557 (inactive) | 0.565 (inactive) | -0.212 (inactive) | -0.57 | -0.0862 (inactive) | 0.0658 (inactive) | 1.56
CC(=O)n1cc(C(O)C2C=CC3C(=O)N(c4ccccc4)C(=O)C3N2Nc2ccc(C#N)cc2)c2ccccc21 (stereo not given) | 0.523 | 0.853 (inactive) | -0.935 (inactive) | -0.512 (inactive) | 0.1 (inactive) | 0.846 | 0.11 | -0.467 | 0.522 | -0.38 | -0.947 (inactive) | 0.201 | 21.5 (active) | 6.32 (inactive) | 0.566 (inactive) | 1.37 (inactive) | -0.784 | -1.15 (inactive) | -4.31 (inactive) | -3.01
CCOC(=O)C[C@H]1[C@H](OC(=O)c2ccccc2-c2ccccc2)[C@@H](NC(=O)c2ccc(-c3ccccc3)cc2)c2cc(OCCCO)ccc2N1C(=O)c1ccccc1 | 0.0187 | -0.134 (inactive) | 0.945 (inactive) | 3.85 (inactive) | -1.14 (inactive) | 0.236 | 0.0569 | -0.29 | 0.272 | 0.684 | 0.657 (inactive) | 0.0121 | 0.568 (inactive) | 0.135 (inactive) | 1.02 (inactive) | 0.157 (inactive) | 1.1 | 0.35 (inactive) | 0.169 (inactive) | 1.46
C=C(C(=O)CC[C@@H](OC(=O)c1cccnc1)c1ccc(CO)o1)C(C)C | 0.27 | 0.184 (inactive) | 0.228 (inactive) | 0.48 (inactive) | -0.135 (inactive) | 0.156 | 0.209 | 0.787 | 0.584 | 1.75 | -0.766 (inactive) | 0.329 | 1.42 (inactive) | 0.0559 (inactive) | 0.375 (inactive) | 0.209 (inactive) | -0.211 | 1.22 (inactive) | -0.133 (inactive) | 0.337
